# About 8,800 targets were measured; listed, in parts, are those with a hit and a random draw of the rest. About 0.5% of all pairs of compound and target were hits. A number with no mark means an inactive call.
# Columns and labels:
# Assay in all cases: log2 fold change, soluble protein after heating vs DMSO (PISA); higher = thermal stabilisation; K562 lysate, 10 uM; active = over 0.2 and 3.5 SD of the protein, either way, in both replicates (recomputed)
# alvocidib = compound: CN1CC[C@H](c2c(O)cc(O)c3c(=O)cc(-c4ccccc4Cl)oc23)[C@H](O)C1 [alvocidib]
# Outline: (§1)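 Dounce homogenisation of K562 pellets in PBS pH 7.4 with 1 mM MgCl2 produced a crude extract, used at 1 mg/mL protein. Exposure to 10 μM compound lasted 30 min, and aliquots were then heated for 3 min across 48°C-58°C, pooled and brought to 0.5% NP-40 at 4°C. The supernatant after 21,000xg for 90 min was quantified by TMTpro 16plex LC-MS/MS with channel sums equalised. Duplicate values are given as log-two fold change in thermal stability relative to solvent controls.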
# Tubastatin A = compound: CN1CCc2c(c3ccccc3n2Cc2ccc(C(=O)NO)cc2)C1 [Tubastatin A]
# Outline: as §1
# [1] = compound: CNC(=O)C1=CC=CC=C1NC2=NC(=NC=C2Cl)NC3=C(C=C(C=C3)N4CCOCC4)OC
# Outline: as §1
# defactinib = compound: CNC(=O)c1ccc(Nc2ncc(C(F)(F)F)c(NCc3nccnc3N(C)S(C)(=O)=O)n2)cc1 [defactinib]
# Outline: as §1
# [2] = compound: CNc1nc(-c2ccc3c(N)n[nH]c3c2)cc(N2C[C@@H](C(=O)NC3CCCCC3)CC[C@H]2C)n1
# Outline: as §1
# encorafenib = compound: COC(=O)N[C@@H](C)CNc1nccc(-c2cn(C(C)C)nc2-c2cc(Cl)cc(NS(C)(=O)=O)c2F)n1 [encorafenib]
# Outline: as §1
# [3] = compound: COC(=O)[C@H](CCSC)NC(=O)C1=C(C=C(C=C1)NC[C@H](CS)N)C2=CC=CC=C2
# Outline: as §1
# alisertib = compound: COc1cc(Nc2ncc3c(n2)-c2ccc(Cl)cc2C(c2c(F)cccc2OC)=NC3)ccc1C(=O)O [alisertib]
# Outline: as §1
# [4] = compound: COc1cc2nc(-c3cc(F)ccc3O)nc(N[C@@H]3CNC[C@H]3C(C)(C)O)c2cc1OC
# Outline: as §1
# gefitinib = compound: COc1cc2ncnc(Nc3ccc(F)c(Cl)c3)c2cc1OCCCN1CCOCC1 [gefitinib]
# Outline: as §1
# lapatinib = compound: CS(=O)(=O)CCNCc1ccc(-c2ccc3ncnc(Nc4ccc(OCc5cccc(F)c5)c(Cl)c4)c3c2)o1 [lapatinib]
# Outline: as §1
# pictilisib = compound: CS(=O)(=O)N1CCN(Cc2cc3nc(-c4cccc5[nH]ncc45)nc(N4CCOCC4)c3s2)CC1 [pictilisib]
# Outline: as §1
# crizotinib = compound: C[C@@H](Oc1cc(-c2cnn(C3CCNCC3)c2)cnc1N)c1c(Cl)ccc(F)c1Cl [crizotinib]
# Outline: as §1
# [5] = compound: C[C@H](C1=CC=C(C=C1)C(=O)NC2=C3C=CNC3=NC=C2)N
# Outline: as §1
# duvelisib = compound: C[C@H](Nc1ncnc2nc[nH]c12)c1cc2cccc(Cl)c2c(=O)n1-c1ccccc1 [duvelisib]
# Outline: as §1
# gandotinib = compound: Cc1cc(Nc2cc(CN3CCOCC3)c3nc(C)c(Cc4ccc(Cl)cc4F)n3n2)n[nH]1 [gandotinib]
# Outline: as §1
# tozasertib = compound: Cc1cc(Nc2cc(N3CCN(C)CC3)nc(Sc3ccc(NC(=O)C4CC4)cc3)n2)n[nH]1 [tozasertib]
# Outline: as §1
# doramapimod = compound: Cc1ccc(-n2nc(C(C)(C)C)cc2NC(=O)Nc2ccc(OCCN3CCOCC3)c3ccccc23)cc1 [doramapimod]
# Outline: as §1
# bafetinib = compound: Cc1ccc(NC(=O)c2ccc(CN3CC[C@H](N(C)C)C3)c(C(F)(F)F)c2)cc1Nc1nccc(-c2cncnc2)n1 [bafetinib]
# Outline: as §1
# [6] = compound: Cc1cccc(CC(=O)N2CCc3c2ccc(-c2cn(C)c4ncnc(N)c24)c3F)n1
# Outline: as §1
# Sequence of UniProt Q86WA6 (Q86WA6 whole entry, looked up): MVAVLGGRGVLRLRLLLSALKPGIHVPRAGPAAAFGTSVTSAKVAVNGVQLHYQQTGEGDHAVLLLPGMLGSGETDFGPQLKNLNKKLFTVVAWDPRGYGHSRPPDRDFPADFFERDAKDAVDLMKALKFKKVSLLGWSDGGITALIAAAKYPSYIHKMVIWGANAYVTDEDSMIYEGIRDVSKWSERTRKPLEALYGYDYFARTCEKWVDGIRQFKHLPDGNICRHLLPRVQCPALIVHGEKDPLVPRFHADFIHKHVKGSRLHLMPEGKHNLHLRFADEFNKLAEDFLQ
# Sequence of UniProt P42574 (P42574 whole entry, looked up): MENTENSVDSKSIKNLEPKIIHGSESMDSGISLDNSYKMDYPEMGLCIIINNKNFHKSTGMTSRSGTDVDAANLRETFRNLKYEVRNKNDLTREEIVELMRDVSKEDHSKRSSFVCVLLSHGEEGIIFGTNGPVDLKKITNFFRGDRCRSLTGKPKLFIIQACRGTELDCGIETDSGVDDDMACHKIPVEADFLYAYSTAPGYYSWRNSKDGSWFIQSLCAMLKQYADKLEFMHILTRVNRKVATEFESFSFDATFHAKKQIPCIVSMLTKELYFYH
# Sequence of UniProt Q7Z3E2 (Q7Z3E2 whole entry, looked up): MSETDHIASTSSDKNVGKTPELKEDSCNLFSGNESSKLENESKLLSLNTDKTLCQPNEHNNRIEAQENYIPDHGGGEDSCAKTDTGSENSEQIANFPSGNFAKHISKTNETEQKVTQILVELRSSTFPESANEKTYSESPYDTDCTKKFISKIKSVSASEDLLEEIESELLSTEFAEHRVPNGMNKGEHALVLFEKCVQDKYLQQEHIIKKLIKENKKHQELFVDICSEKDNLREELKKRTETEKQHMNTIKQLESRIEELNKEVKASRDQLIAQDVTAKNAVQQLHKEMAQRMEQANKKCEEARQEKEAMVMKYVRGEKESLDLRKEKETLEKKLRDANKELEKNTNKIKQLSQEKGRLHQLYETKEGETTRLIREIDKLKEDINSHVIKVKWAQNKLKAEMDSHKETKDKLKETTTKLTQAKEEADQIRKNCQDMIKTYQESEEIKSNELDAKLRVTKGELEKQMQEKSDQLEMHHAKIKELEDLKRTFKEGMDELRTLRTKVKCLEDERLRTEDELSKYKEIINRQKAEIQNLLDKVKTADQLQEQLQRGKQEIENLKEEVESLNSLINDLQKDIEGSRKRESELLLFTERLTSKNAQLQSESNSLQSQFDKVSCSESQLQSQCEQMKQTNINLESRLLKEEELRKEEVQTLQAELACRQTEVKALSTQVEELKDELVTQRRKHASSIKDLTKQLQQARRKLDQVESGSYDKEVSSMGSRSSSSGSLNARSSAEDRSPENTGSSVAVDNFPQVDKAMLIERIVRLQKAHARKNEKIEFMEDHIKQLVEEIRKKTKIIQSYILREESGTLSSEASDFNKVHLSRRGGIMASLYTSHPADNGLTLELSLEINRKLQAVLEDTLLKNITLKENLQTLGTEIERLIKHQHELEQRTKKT
# Sequence of UniProt Q8N163 (Q8N163 whole entry, looked up): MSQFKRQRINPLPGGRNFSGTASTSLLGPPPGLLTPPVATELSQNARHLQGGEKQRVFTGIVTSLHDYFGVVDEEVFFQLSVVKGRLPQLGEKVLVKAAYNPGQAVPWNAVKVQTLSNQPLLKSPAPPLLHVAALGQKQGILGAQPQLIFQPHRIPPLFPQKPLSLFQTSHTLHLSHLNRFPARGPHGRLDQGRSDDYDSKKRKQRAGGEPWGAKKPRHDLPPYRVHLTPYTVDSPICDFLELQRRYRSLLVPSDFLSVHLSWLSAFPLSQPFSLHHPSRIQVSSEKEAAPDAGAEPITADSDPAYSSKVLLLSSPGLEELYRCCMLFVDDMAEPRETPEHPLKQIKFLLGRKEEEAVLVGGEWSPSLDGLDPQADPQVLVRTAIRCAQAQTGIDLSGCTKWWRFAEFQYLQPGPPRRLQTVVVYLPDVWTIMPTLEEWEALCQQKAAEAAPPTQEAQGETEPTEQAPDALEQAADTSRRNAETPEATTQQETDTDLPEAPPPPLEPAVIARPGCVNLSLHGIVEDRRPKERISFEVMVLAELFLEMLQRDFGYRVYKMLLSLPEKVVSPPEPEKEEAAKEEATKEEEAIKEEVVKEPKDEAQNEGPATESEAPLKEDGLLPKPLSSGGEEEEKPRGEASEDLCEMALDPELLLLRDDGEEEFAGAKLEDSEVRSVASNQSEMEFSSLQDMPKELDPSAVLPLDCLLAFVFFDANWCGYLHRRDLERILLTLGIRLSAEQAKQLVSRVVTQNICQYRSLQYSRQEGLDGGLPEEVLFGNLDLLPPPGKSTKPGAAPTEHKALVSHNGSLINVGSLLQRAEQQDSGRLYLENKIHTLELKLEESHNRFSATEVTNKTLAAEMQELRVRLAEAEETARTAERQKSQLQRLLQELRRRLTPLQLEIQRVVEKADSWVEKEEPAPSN
# Sequence of UniProt Q13111 (Q13111 whole entry, looked up): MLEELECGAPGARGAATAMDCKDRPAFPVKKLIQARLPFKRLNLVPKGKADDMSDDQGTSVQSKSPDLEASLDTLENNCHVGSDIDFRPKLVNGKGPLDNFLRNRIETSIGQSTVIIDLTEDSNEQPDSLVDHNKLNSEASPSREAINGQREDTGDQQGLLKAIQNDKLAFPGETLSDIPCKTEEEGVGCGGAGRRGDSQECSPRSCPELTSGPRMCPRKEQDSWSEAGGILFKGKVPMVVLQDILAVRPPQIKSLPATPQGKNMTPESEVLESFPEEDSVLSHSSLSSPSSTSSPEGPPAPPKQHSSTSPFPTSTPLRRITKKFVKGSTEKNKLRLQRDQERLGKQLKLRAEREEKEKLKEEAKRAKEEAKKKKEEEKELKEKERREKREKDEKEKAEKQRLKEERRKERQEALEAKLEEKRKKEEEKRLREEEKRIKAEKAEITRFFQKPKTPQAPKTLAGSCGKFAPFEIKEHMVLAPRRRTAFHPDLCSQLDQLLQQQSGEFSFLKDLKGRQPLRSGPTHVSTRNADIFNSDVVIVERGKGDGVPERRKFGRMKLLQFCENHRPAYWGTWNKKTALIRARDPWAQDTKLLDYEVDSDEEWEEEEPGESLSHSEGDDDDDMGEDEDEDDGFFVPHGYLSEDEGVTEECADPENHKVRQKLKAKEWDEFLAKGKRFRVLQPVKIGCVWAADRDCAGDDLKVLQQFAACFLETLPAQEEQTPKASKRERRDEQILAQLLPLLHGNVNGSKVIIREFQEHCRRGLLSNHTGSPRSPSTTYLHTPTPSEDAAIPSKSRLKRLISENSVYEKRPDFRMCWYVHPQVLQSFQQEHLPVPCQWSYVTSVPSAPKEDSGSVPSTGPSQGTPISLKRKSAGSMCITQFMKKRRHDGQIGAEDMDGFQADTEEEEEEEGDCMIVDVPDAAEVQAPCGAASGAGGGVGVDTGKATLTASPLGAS
# Sequence of UniProt P40227 (P40227 whole entry, looked up): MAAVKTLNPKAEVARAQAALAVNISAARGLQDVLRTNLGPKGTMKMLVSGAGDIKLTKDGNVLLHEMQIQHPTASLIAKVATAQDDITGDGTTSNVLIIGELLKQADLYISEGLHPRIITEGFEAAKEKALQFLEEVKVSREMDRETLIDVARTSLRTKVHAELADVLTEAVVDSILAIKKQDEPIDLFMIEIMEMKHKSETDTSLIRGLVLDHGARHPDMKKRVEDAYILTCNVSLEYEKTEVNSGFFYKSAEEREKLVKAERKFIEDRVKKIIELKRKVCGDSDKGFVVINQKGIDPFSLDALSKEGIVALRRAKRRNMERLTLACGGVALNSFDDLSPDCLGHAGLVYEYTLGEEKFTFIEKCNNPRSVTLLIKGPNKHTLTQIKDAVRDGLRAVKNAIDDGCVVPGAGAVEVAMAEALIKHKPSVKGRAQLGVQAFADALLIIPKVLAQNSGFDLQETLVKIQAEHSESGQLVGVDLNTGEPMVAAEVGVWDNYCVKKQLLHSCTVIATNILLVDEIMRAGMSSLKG
# Sequence of UniProt Q9Y2V0 (Q9Y2V0 whole entry, looked up): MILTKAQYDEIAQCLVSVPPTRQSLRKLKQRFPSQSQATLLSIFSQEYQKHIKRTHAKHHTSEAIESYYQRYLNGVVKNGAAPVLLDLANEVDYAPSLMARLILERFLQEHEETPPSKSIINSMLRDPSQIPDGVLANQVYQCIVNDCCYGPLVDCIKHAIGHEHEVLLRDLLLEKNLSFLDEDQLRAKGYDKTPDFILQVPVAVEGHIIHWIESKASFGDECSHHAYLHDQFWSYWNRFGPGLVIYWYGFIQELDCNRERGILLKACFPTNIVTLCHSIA
# Sequence of UniProt O95260 (O95260 whole entry, looked up): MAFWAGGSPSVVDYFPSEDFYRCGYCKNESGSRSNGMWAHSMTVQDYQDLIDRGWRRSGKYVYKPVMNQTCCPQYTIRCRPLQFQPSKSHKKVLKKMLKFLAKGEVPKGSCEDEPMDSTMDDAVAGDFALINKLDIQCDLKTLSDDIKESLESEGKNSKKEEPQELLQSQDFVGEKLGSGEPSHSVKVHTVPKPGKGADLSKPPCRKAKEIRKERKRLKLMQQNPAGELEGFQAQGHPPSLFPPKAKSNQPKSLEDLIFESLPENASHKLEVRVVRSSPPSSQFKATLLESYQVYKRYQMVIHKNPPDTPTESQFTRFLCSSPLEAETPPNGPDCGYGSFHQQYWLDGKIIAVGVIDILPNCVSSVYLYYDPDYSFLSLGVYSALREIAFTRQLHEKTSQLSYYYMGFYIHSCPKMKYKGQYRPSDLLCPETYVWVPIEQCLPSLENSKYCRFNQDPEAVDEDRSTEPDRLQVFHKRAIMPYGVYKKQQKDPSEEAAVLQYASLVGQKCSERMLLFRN
# Sequence of UniProt P16152 (P16152 whole entry, looked up): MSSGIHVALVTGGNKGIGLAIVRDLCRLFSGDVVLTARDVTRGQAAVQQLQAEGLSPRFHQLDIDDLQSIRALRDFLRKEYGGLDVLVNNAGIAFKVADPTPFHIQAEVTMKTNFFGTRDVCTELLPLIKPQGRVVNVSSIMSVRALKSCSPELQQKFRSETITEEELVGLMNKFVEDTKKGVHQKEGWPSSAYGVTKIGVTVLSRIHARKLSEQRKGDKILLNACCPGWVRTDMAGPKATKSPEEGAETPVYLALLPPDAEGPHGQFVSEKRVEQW
Target,log2 fold change (alvocidib),log2 fold change (Tubastatin A),log2 fold change [1],log2 fold change (defactinib),log2 fold change [2],log2 fold change (encorafenib),log2 fold change [3],log2 fold change (alisertib),log2 fold change [4],log2 fold change (gefitinib),log2 fold change (lapatinib),log2 fold change (pictilisib),log2 fold change (crizotinib),log2 fold change [5],log2 fold change (duvelisib),log2 fold change (gandotinib),log2 fold change (tozasertib),log2 fold change (doramapimod),log2 fold change (bafetinib),log2 fold change [6]
CCAR2 (UniProt Q8N163),-0.052,-0.096,0.001,0.018,-0.02,0.014,0.011,0.014,0,0.003,0.002,-0.061,-0.067,-0.009,-0.015,0.058,0.026,0.022,-0.011,0.06
CHAF1A (UniProt Q13111),-0.003,-0.089,-0.019,0.02,0.038,0.003,0.063,-0.107,-0.01,-0.065,0.014,0.063,0.012,-0.054,-0.035,0.009,-0.023,0.026,-0.075,-0.005
BPHL (UniProt Q86WA6),0.004,-0.006,-0.048,0.036,-0.137,-0.002,0.004,0.085,-0.028,0.009,-0.099,-0.366 (active),0.099,0.051,0.061,-0.077,0.034,-0.003,0.132,-0.058
CCDC186 (UniProt Q7Z3E2),0.056,0.004,0.062,-0.012,-0.029,0.067,-0.004,0.015,0.004,0.055,-0.056,-0.004,0.006,0.295 (active),0.022,-0.061,0,-0.01,-0.047,-0.064
CHD1L (UniProt Q86WJ1),0.012,-0.16,-0.003,-0.001,-0.025,0.013,0.114,0.018,-0.002,0.006,-0.037,-0.045,-0.115,-0.011,0.013,-0.062,0.052,0.128,-0.055,0.038
C15orf41 (UniProt Q9Y2V0),-0.002,-0.036,0.039,-0.13,0.002,0.126,-0.043,0.023,0.09,0.006,-0.078,0.007,-0.033,0.03,0.059,0.002,0.102,-0.035,0.009,-0.017
CHD4 isoform 2 (UniProt Q14839),-0.004,-0.069,-0.014,0.007,0.017,0.013,0.087,0.016,-0.007,-0.014,0.003,-0.004,-0.007,-0.05,-0.038,0.005,0.011,0.021,-0.05,0.05
ATG4B (UniProt Q9Y4P1),0.052,-0.129,0.025,0,-0.025,0,-0.018,0.053,0.02,-0.071,0.012,-0.042,-0.087,0.114,0.01,-0.128,-0.013,0.004,-0.008,-0.059
CCNA2 (UniProt P20248),0.044,0.011,-0.002,0.037,-0.017,0.005,-0.012,-0.029,0.176,0.019,-0.004,-0.029,-0.035,-0.092,0.019,0.091,-0.073,0.059,0.027,0.049
CASP3 (UniProt P42574),0.045,0.056,0.066,0.008,0.064,0.011,-0.061,-0.037,0.001,-0.001,0.013,-0.021,0.001,0.249 (active),0.007,-0.084,-0.016,0.005,0.107,-0.089
CCNB1 (UniProt P14635),-0.015,0.021,-0.003,-0.117,0.028,0.029,-0.023,0,0.407 (active),-0.024,-0.029,-0.01,-0.024,-0.019,0.033,-0.078,0.005,0.03,-0.004,0.091
CBR1 (UniProt P16152),-0.013,0.015,-0.006,0.008,-0.041,0,0.02,-0.024,0.023,-0.068,0.023,-0.027,0.043,-0.082,-0.037,0.001,0.003,-0.044,0.034,0.032
CDK5RAP2 (UniProt Q96SN8),0.018,-0.15,0.009,0.037,-0.007,0.045,0.012,-0.007,-0.144,-0.021,-0.182,-0.04,-0.035,-0.032,0.023,-0.092,0.024,0.003,0,0.084
ATE1 isoform 2 (UniProt O95260),-0.116,-0.008,0.036,0,0.038,-0.013,0.109,0.021,0.004,-0.038,0.021,-0.058,0.024,-0.089,-0.051,0.076,-0.003,-0.071,-0.093,0.029
CCT6A (UniProt P40227),0.027,0.025,0.006,-0.018,-0.001,-0.015,-0.024,0.012,-0.003,-0.021,-0.01,0.008,0.026,0.009,-0.004,-0.018,-0.012,-0.013,0.013,-0.028
CDKN2AIP (UniProt Q9NXV6),-0.008,-0.066,-0.016,-0.011,0.054,0.023,0.236 (active),0.021,-0.003,-0.073,-0.015,-0.036,0.024,-0.04,0.017,0.08,-0.034,0.043,0.016,0.026

# From the supplement of paper PMC10849652
